Screening results from PubChem.
An excerpt weighted towards active compounds, which were near 4.6% of everything screened.
tim23-1 inh – tim23-1 yeast growth inhibition | S. cerevisiae tim23-1 growth, BacTiter-Glo luminescence, 24 h | inhibition, % at 20 µM | 1.3% of 330,000 active;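 active means growth inhibition of the mutant yeast at or above 50%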;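 further: temperature-sensitive mutant grown at 25 °C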
SKKanGAS inh – blocks kanamycin growth of S. pyogenes SKKanGAS strain; AID 1662; BacTiter-Glo, 6 h; inhibition, % at 7.5 µM; 1.3% of 300,000 active;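 active means mean replicate score, as percent of positive control median, at least 50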;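 further: strain carries kanamycin resistance gene driven by streptokinase promoter and grows in 40 µg/ml kanamycin; loss of luminescence reflects streptokinase promoter inhibition or plain growth inhibition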
NALP3 yeast inh – inhibitors of NALP3 inflammasome in yeast | Yeast reconstituted NLRP3/ASC/caspase-1, beta-gal luminescence, 24 h | inhibition, % at 10 µM | 0.39% of 330,000 active;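 active means inhibition of 50% or more; inactive means inhibition below 50%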
TIM10 inh – TIM10 yeast growth inhibition; inhibition, % at 10 µM; 1.4% of 330,000 active; S. cerevisiae TIM10 strain growth, BacTiter-Glo luminescence, 24 h;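 active means inhibition of 40% or more at the single tested concentration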;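 further: wild-type TIM10 isogenic control strain grown at permissive 25 °C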
tim10-1 inh – inhibits growth of tim10-1 mutant yeast; S. cerevisiae tim10-1 ts strain growth, BacTiter-Glo, 24 h; 2.2% of 330,000 active; inhibition, % at 20 µM; AID 463190;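 active means inhibition of at least 40%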;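 further: mutant grown at 25 °C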
A number is an active result.

Results for COc1cc(/C=C/C(=O)c2ccc(C)cc2)ccc1OCC#N ?
tim23-1 inh: inactive; SKKanGAS inh: inactive; NALP3 yeast inh: inactive; TIM10 inh: inactive; tim10-1 inh: inactive

Results for CCCn1nnnc1NC(=O)c1ccc2ccccc2c1 ?
tim23-1 inh: inactive; SKKanGAS inh: 89.8; NALP3 yeast inh: inactive; TIM10 inh: inactive; tim10-1 inh: inactive

Results for CC1(C)N=C(N)N=C(N)N1c1ccc(OCCCOc2ccccc2)c(Cl)c1 ?
SKKanGAS inh: 111

Results for CC[C@H]1OC(=O)[C@H](C)[C@@H](O[C@H]2C[C@@](C)(OC)[C@@H](O)[C@H](C)O2)[C@H](C)[C@@H](O[C@@H]2O[C@H](C)C[C@H](N(C)C)[C@H]2O)[C@](C)(O)C[C@@H](C)C(=NOCOCCOC)[C@H](C)[C@@H](O)[C@]1(C)O ?
tim23-1 inh: inactive; SKKanGAS inh: 107; NALP3 yeast inh: inactive; TIM10 inh: inactive; tim10-1 inh: inactive

What do the screens show for `Cc1cc(C)nc(N(C#N)Cc2ccccc2)n1`?
tim23-1 inh: inactive; SKKanGAS inh: inactive; NALP3 yeast inh: inactive; TIM10 inh: inactive; tim10-1 inh: inactive

What do the screens show for `CCOC(=O)Cc1csc(NC(=O)c2ccncc2)n1`?
tim23-1 inh: inactive; SKKanGAS inh: inactive; NALP3 yeast inh: inactive; TIM10 inh: inactive; tim10-1 inh: inactive

How did CC(=O)OCC1=C(C(=O)O)N2C(=O)C(NC(=O)C(C)Cn3cc(Cl)cn3)C2SC1 (configuration not stated) do in these assays?
tim23-1 inh: inactive; SKKanGAS inh: 115; NALP3 yeast inh: inactive; TIM10 inh: inactive; tim10-1 inh: inactive

Results for Cc1ccc(-c2nn(-c3ccccc3)cc2/C=C2\SC(=S)N(CC(=O)O)C2=O)cc1 ?
tim23-1 inh: inactive; SKKanGAS inh: 55.4; NALP3 yeast inh: inactive; TIM10 inh: inactive; tim10-1 inh: inactive

How did CN1C(=O)/C(=C/c2ccccc2F)Sc2ccc(C(=O)N3CCCC3)cc21 do in these assays?
tim23-1 inh: inactive; SKKanGAS inh: 71.4; NALP3 yeast inh: inactive; TIM10 inh: inactive; tim10-1 inh: inactive

Results for CC1=Nc2cc(C(=O)NCC3CCCO3)ccc2Sc2ccc(C)cc21 (configuration not stated) ?
tim23-1 inh: inactive; SKKanGAS inh: inactive; NALP3 yeast inh: inactive; TIM10 inh: inactive; tim10-1 inh: inactive

What do the screens show for `O=C(c1ccc(N2CCCS2(=O)=O)cc1)N1CCN(c2ccccc2)CC1`?
tim23-1 inh: inactive; SKKanGAS inh: inactive; NALP3 yeast inh: inactive; TIM10 inh: inactive; tim10-1 inh: inactive

Results for O=C(NCCCNC(=O)c1c(Cl)cccc1Cl)c1c(Cl)cccc1Cl ?
tim23-1 inh: inactive; SKKanGAS inh: inactive; NALP3 yeast inh: inactive; TIM10 inh: inactive; tim10-1 inh: inactive

What do the screens show for `COc1ccc(/C=C2\Sc3ccc(C(=O)N4CCOCC4)cc3N(C)C2=O)cc1`?
tim23-1 inh: inactive; SKKanGAS inh: 59.9; NALP3 yeast inh: inactive; TIM10 inh: inactive; tim10-1 inh: inactive

How did CCSc1nnc(NC(=O)c2ccc3ccccc3n2)s1 do in these assays?
tim23-1 inh: inactive; SKKanGAS inh: 82; NALP3 yeast inh: inactive; TIM10 inh: inactive; tim10-1 inh: inactive

What do the screens show for `COCCNC(=O)c1csc2c1CCCC2`?
tim23-1 inh: inactive; SKKanGAS inh: inactive; NALP3 yeast inh: inactive; TIM10 inh: inactive; tim10-1 inh: inactive

How did COc1ccc(-c2cc(C(=O)N3CCN(Cc4ccccc4)CC3)no2)cc1OC do in these assays?
tim23-1 inh: inactive; SKKanGAS inh: inactive; NALP3 yeast inh: inactive; TIM10 inh: inactive; tim10-1 inh: inactive

What do the screens show for `COc1ccc(C(=O)N2CCC(C(=O)N3CCN(Cc4ccccc4)CC3)CC2)cc1`?
tim23-1 inh: inactive; SKKanGAS inh: inactive; NALP3 yeast inh: inactive; TIM10 inh: inactive; tim10-1 inh: inactive

Results for S=C1Nc2ccccc2Sc2ccc(Cl)cc21 ?
tim23-1 inh: inactive; SKKanGAS inh: 69; NALP3 yeast inh: inactive; TIM10 inh: inactive; tim10-1 inh: inactive

How did O=C(N/N=C/c1cc([N+](=O)[O-])ccc1O)c1cccc2ccccc12 do in these assays?
tim23-1 inh: inactive; SKKanGAS inh: 94; NALP3 yeast inh: inactive; TIM10 inh: inactive; tim10-1 inh: inactive

How did O=C(Oc1c(-c2ccccc2)c(=O)n2c3c(cccc13)CC2)c1ccc(Cl)cc1 do in these assays?
tim23-1 inh: inactive; SKKanGAS inh: inactive; NALP3 yeast inh: inactive; TIM10 inh: inactive; tim10-1 inh: inactive
